# High-throughput results (PubChem BioAssay)
# Compounds with a hit are over-represented: about 3.8% of the library has one in this group of screens.
# TGFb SMAD3 inh: qHTS for Inhibitors of TGF-b | HepG2 CAGA-GFP TGF-b/SMAD3 reporter, GFP fluorescence, 18 h; TGF-beta stimulated, 500 pg/mL final | Potency, µM (top dose mostly 46.1 µM), most hits filed as inhibitors | 1.2% of 410,000 active; note: nearly all actives have a fitted effect of over 65% in size
#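 TGF-beta reporter screen: HEPG2 CAGA-GFP, 1% FBS, 500 pg/mL TGF-beta final, 18 h; per-cell GFP summed per well; curves fitted and categorized by class.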
# HepG2 viability: qHTS for Inhibitors of TGF-b: Cytotox Counterscreen; AID 588856, 2011; 0.76% of 410,000 active; HepG2 CAGA-GFP viability, ATP luminescence, 18 h; Potency, µM (doses to about 46.1 µM), actives largely listed as cytotoxic
#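 HepG2 CAGA-GFP cells (1000/well, DMEM with 1% FBS) received compound, then TGF-beta at 500 pg/mL final, and were incubated 18 hours at 37 degrees C. Viability was read by CellTiter-Glo luminescence. Media-only wells were set as complete cell-killing and DMSO as no toxicity.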
# ATXN viability: Viability Counterscreen for Primary qHTS for Inhibitors of ATXN expression | Potency, µM (top dose mostly 56.7 µM), usual class: cytotoxic | S2 cells (HEK-293 line with an ATXN2-luciferase reporter) viability, CellTiter-Fluor protease fluorescence, 24 h | 0.49% of 400,000 active | AID 651635, 2014; note: nearly all actives have a fitted effect of over 40% in size
# A549 tox: Nrf2 qHTS screen for inhibitors: counterscreen for cytotoxicity; A549 ARE-Fluc cells, CellTiter-Fluor viability, 18-24 h; Potency, µM (series often up to 46 µM), hits mostly inhibitors; 0.16% of 390,000 active; AID 504648, 2011
#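 A549 ARE_Fluc cells in 5% FBS OPTI-MEM were exposed to compounds in concentration-response for 18-24 h at 37 deg C. Viability was read by CellTiter-Fluor fluorescence (Ex 405/Em 525) after 30 min, before the luciferase read.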
# Nrf2 inh: Nrf2 qHTS screen for inhibitors; A549 ARE-Fluc reporter, luciferase luminescence, 18-24 h; Potency, µM (series often up to 46 µM), most hits filed as inhibitors; 2.1% of 360,000 active; AID 504444, 2011; note: nearly all actives have a fitted effect of over 60% in size
#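 Cells were seeded and rested 2 h, then exposed to compounds for 18-24 h. CellTiter-Fluor was read first as a viability measure. BugLite was added 15 min before the final luminescent read of ARE-luciferase activity in A549 cells.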
# ATXN2 expr inh: Primary qHTS for Inhibitors of ATXN expression; HEK-293 ATXN2-luciferase reporter, luminescence, 24 h; Potency, µM (titrated, usually from 57 µM), usual class: inhibitors; 0.72% of 360,000 active; note: nearly all actives have a fitted effect of over 55% in size
#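 qHTS (up to 57 uM final) was run with 24 h compound exposure of reporter cells at 37 °C. Each well was multiplexed: SteadyGlo luminescence measured ATXN2-luciferase expression after a fluorogenic Gly-Phe-AFC viability readout (25 uM final).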
# A number is an active result; 0 = inactive; ? = inconclusive; - = no result given; ! = not confirmed by another sample; [ ] = dose if it differs, or a comment. Calls come from the whole dose curve; as a rule, active = well fitted curve in the direction sought with a large enough effect; inconclusive = small, poorly fitted or top-dose-only effect, or another doubt; inactive = no such curve, though single readings can be large; an effect the other way counts as inactive or inconclusive.
SMILES,TGFb SMAD3 inh,HepG2 viability,ATXN viability,A549 tox,Nrf2 inh,ATXN2 expr inh
CCOc1ccc(CCNC(=O)c2nn(C)c3c2CSc2ccccc2-3)cc1,?,0,-,0,0,-
O=C(NCc1cccc(F)c1)C1CCN(C(=O)c2sccc2-n2cccc2)CC1,0,0,?,0,0,-
N=c1n(CCCOc2ccccc2Cl)c2ccccc2n1CC(N)=O,13µM,0,0,0,0,?
CC(C)CC(CSc1ccc(Br)cc1)N1CCN(CCc2ccccc2)CCC1=O (stereo unspecified),0,0,-,0,0,-
CCOC(=O)c1ccc(N2C(=O)c3n[nH]c(-c4ccco4)c3C2c2ccc(O)c(OCC)c2)cc1 (stereo unspecified),16µM,0,?,0,?,?
Cc1cccc(C(=O)NN2S(=O)(=O)c3ccccc3S2(=O)=O)c1,0,0,0,0,0,0[11.3 µM]
CCOc1ccc(NCc2cccn2-c2nnc(N3CCC(C(=O)NCCCN4CCCCC4CC)CC3)s2)cc1 (stereo unspecified),0,14µM,-,0,0,-
CC(C)CC(=O)NC(NC(=S)Nc1sc2c(c1C#N)CCCC2)C(Cl)(Cl)Cl (stereo unspecified),16µM,0,0,?,?,?
CCOc1ccc(CCN2C(=S)N([C@@H](CC(C)C)CN3CCCC3CN3C(=S)NC[C@@H]3CC(C)C)C[C@@H]2Cc2ccc(O)cc2)cc1 (stereo partly specified),?,0,?,0,?,?
Cc1c(Cl)cccc1NC(=O)Cn1nnc(-c2nc(-c3ccccc3)no2)c1N,-,0,-,0,?,-
Cc1cc(/C=C2\NC(=S)N(C)C2=O)ccc1N1CCCC1,0,0,0,0,?,0
Cc1ccc(OCC(=O)N/N=C\c2cccs2)c([N+](=O)[O-])c1,0,0,0,0,?,0[11.3 µM]
CCNC(=O)C1(C)CCCN(Cc2cccc(Oc3ccccc3)c2)C1 (stereo unspecified),0,0,0,-,-,0
N#CC1=C(N)NC(=S)C(C(N)=O)C1c1ccc(Cl)cc1Cl (stereo unspecified),?,7.1µM,24µM,0,0,?
CCOC(=O)c1cccc(NC(=O)Nc2ccc(OCC)cc2)c1,0,0,?,0,?,-
O=C(N/N=C/c1c(O)ccc2ccccc12)Nc1ccccc1,0,0,0,0,0,-
Cn1c(=O)c2cc(C(=O)NC3CCCCCC3)sc2c2ccccc21,0,0,0,?,18µM,0
Cc1cccc(-c2nc3c4c(-c5ccccc5)c(-c5ccccc5)oc4ncn3n2)c1,0,0,0,0,0,0
CCCc1cc(=O)oc2cc(C)cc(OCC(=O)NCCCN3CCCC3=O)c12,0,0,0,0,0,0
CC(OC(=O)CCCSc1nc2ccccc2s1)C(=O)NC(N)=O (stereo unspecified),0,0,0,0,16µM,0
CC(=O)c1ccc(-c2ccc(C(=O)NC3CCCCCC3)o2)cc1,0,0,0,0,0,0
CCOC(=O)/C(=N\Nc1ccc(Cl)cc1)c1csc(Nc2ccccc2)n1,?,11µM,?,?,16µM,0
O=C1OC(c2ccccc2)(c2cc(Br)ccc2O)c2ccccc21 (stereo unspecified),20µM,0,-,?,?,?
C=CCn1cc(C(=O)NCc2ccco2)c(=O)c2cc(S(=O)(=O)N3CCCCCC3)ccc21,?,0,-,0,12µM,-
O=C(c1ccc(Cn2c(=O)[nH]c3ccccc3c2=O)cc1)N1CCN(c2ccc(F)cc2)CC1,0,0,?,0,10.3µM,0
SMILES,TGFb SMAD3 inh,HepG2 viability,ATXN viability,A549 tox,Nrf2 inh,ATXN2 expr inh
Cc1ccc(F)c(S(=O)(=O)NC(=O)C2(C)CCN2C(=O)CCC2CCCC2)c1 (stereo unspecified),0,0,0,-,-,0
O=C(Nc1ccc(F)cc1)C1C(c2ccccc2)C1(Cl)Cl (stereo unspecified),16µM,0,?,0,?,?
CCOC(=O)c1ccc(N2C(=O)c3[nH]nc(-c4ccc(C)cc4)c3C2c2cccs2)cc1 (stereo unspecified),?,0,?,?,23µM,?
O=C(c1cccc(C(F)(F)F)c1)N1CCOC12CCN(c1ncc(C(F)(F)F)cc1Cl)CC2,?,0,0,0,25.9µM,0
Cc1nn(-c2ccccc2)c(Cl)c1C(=O)NCC(=O)O,0,0,0,0,0,0
CNc1nc(SCc2ccc(C)cc2)nc2c1CCCC2,15.8µM,0,0,0,?,0
O=C(N/N=C/c1ccccc1O)c1ccncc1,0,0,?,0,?,3.5µM!
COc1cccc(C(=O)OCC(=O)NCC2CCCO2)c1 (stereo unspecified),0,0,?,0,0,0
COC(=O)CCNC(=O)Cc1c(C)n(C(=O)c2ccc(Cl)cc2)c2ccc(OC)cc12,0,0,0,0,0,0
COc1ccc(OC)c(-c2nc(CN3CCN(C(=O)c4ccco4)CC3)c(C)o2)c1,0,0,0,0,0,0
Cc1c(Cl)cccc1NC(=O)CN1C(=O)COc2ccc(S(=O)(=O)Nc3ccccc3)cc21,10µM,0,?,0,0,0
O=C(COc1ccc2c(c1)CCC2)NCc1ccc(Cl)cc1,0,0,0,0,0,0
Cc1oc(-c2cccc(Cl)c2)nc1CN1CCCC(C(=O)NCc2ccc(Cl)cc2)C1 (stereo unspecified),?,0,0,0,0,0
COc1cc(C2C=C(C34CC5CC(CC(C5)C3)C4)NC(=S)N2)cc(OC)c1OC (stereo unspecified),0,0,0,0,23.1µM,0
O=C1/C(=C/c2cccnc2)CCc2c1[nH]c1ccccc21,0,0,0,0,?,0
N=C1C=CC(=C(c2ccc(N)cc2)c2ccc(N)cc2)C=C1,?,0,-,9.2µM,7.3µM,?
COc1ccc(-c2cn(CCN)c(-c3ccncc3)n2)cc1,0,0,0,0,0,0
CCOc1cc(C(=S)N2CCOCC2)ccc1OS(=O)(=O)c1ccc(OC)cc1,0,0,0,0,?,0
COC(=O)c1ccc2nc(-c3ccco3)c(Cc3ccc(OC)cc3C)n2c1,13µM,0,?,-,-,0
O=C(Nc1nccs1)c1ccc(S(=O)(=O)NCC2CCCCC2)cc1,?,0,0,0,13µM,0
Cc1ccsc1C(=O)N1CCC1(C)C(=O)NCCC#N (stereo unspecified),0,0,0,-,-,0
CC1CN(CC(O)COC(c2ccc(Cl)cc2)c2ccc(Cl)cc2)CC(C)O1 (stereo unspecified),?,15.8µM,?,0,0,?
CCOC(=O)c1c(NC(=O)COC(=O)c2ccccc2NC)sc(C(=O)N(C)C)c1C,?,0,?,0,?,32µM
CC(C)(C)n1ncc2c(=O)n(Cc3ccc(OC(F)(F)F)cc3)cnc21,0,0,-,-,-,-
O=C(CCc1nnc2ccc(NCc3ccco3)nn12)Nc1cccc(F)c1,0,0,0,?,0,0
